Inconclusive results are not listed. Calls of active or inactive are those of the source. How the source made its calls, unless noted: active means hit-call score of the fitted dose curve at least 0.9, where 1 is the maximum; inactive means score below 0.9.
Columns and labels:
[1] = CCTE_Harrill_HTTr_Viability_MCF7: CCTE's 6-hour Cell Viability Assessment for the High-Throughput Transcriptomics (HTTr) Platform, in MCF-7 cells cultured in DMEM + 10% fetal bovine serum, Harrill Lab (AID 2284010)
How it was run: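 Propidium iodide exclusion, imaged by high-content analysis, gauged viability after a six-hour exposure across eight concentrations. Cells were MCF-7 grown in DMEM with 10% fetal bovine serum; fits run in both directions against DMSO.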

[2] = CCTE_Harrill_HTTr_Apoptosis_MCF7: CCTE's 6-hour Apoptosis Assessment for the High-Throughput Transcriptomics (HTTr) Platform, in MCF-7 cells cultured in DMEM + 10% fetal bovine serum, Harrill Lab (AID 2284011)
How it was run: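 Cells are dosed with test chemicals at eight concentrations and imaged 6 hours later for caspase-3/7 activity using a green fluorogenic detection reagent. Activity is fitted in both directions against DMSO controls.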

[3] = CCTE_Shafer_MEA_acute_burst_number: CCTE's Neural Acute Assay for Single-Electrode Bursts, Shafer Lab (AID 2284013)
How it was run: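 Burst totals were derived with adaptive spike detection (8x rms threshold) on filtered signals from rat cortical cultures; change relative to pre-treatment baseline after 40-min compound exposure (0.03-40 uM) was fitted in the negative direction against DMSO.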

[4] = CCTE_Shafer_MEA_acute_per_burst_spike_number_mean: CCTE's Neural Acute Assay for Average Number of Spikes Per Burst, Shafer Lab (AID 2284015);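 further: hits are decreases in mean spikes per burst versus baseline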
How it was run: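 We recorded spontaneous network firing of rat cortical neurons for 40 min before and 40 min during exposure to compound at 0.03-40 uM, at 37 C. Spikes were detected adaptively at 8x rms noise, and the change in average spikes per burst was fitted against DMSO.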

[5] = CCTE_Shafer_MEA_acute_burst_percentage_mean: CCTE's Neural Acute Assay for Percentage of Spikes in a Burst, Shafer Lab (AID 2284017);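 on AC50: curve fitted for loss of signal so potency reflects decreased burst percentage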
How it was run: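 Compounds were tested at 0.03-40 uM on primary rat cortical neuron networks grown over microelectrodes, with at least three wells per compound. Spontaneous firing was recorded for 40 min before and 40 min after dosing, and the change in burst percentage was computed per well.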

[6] = CCTE_Shafer_MEA_acute_burst_percentage_std: CCTE's Neural Acute Assay for Standard Deviation of Burst Percentage, Shafer Lab (AID 2284018);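 further: fitted in the negative direction so actives lower burst percentage SD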
How it was run: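 Primary rat cortical neurons on 16-electrode MEA wells were recorded 40 min at baseline (DIV 13 or 15), then 40 min after compound (0.03-40 uM), at 37 C. Well value is SD across electrodes of spikes-in-bursts/total spikes; endpoint is percent change, DMSO-referenced.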

[7] = CCTE_Shafer_MEA_acute_per_network_burst_spike_number_mean: CCTE's Neural Acute Assay for Average Number of Spikes in a Network Burst, Shafer Lab (AID 2284019)
How it was run: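 Acute exposure of rat primary cortical networks (DIV 13/15) on MEAs; adaptive spike detection at 8x rms noise, 37 C. Percent change in spikes per network burst after 40 min with compound (0.03-40 uM), negative direction vs DMSO.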

[8] = CCTE_Shafer_MEA_acute_per_network_burst_spike_number_std: CCTE's Neural Acute Assay for Standard Deviation of Number of Spikes in a Network Burst, Shafer Lab (AID 2284020);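 further: fitted for decrease in spike-number SD versus DMSO so actives lower it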
How it was run: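 Acute MEA exposure, rat cortical neurons, 0.03-40 uM. Per-well % change versus own baseline; DMSO as negative control.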

[9] = CCTE_Shafer_MEA_acute_per_network_burst_electrodes_number_mean: CCTE's Neural Acute Assay for Mean Number of Electrodes in a Network Burst, Shafer Lab (AID 2284021);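 further: curves fitted for decreases only so hits reduce electrodes per burst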
How it was run: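 Cultures of rat cortex neurons were exposed on DIV 13 or 15 to compounds at 0.03-40 uM in at least three wells each. Activity over 40 min before and 40 min after exposure at 37 C gave the percent change in electrodes per network burst.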

[10] = CCTE_Shafer_MEA_acute_network_burst_percentage: CCTE's Neural Acute Assay for Percentage of Network Bursts, Shafer Lab (AID 2284022);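 further: curves fitted for loss so actives lower network burst percentage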
How it was run: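 Cortical neurons from rat were grown over microelectrode arrays and used on day 13 or 15 in vitro. Wells with at least 10 active electrodes received test chemical at 0.03-40 uM. Activity during 40 min of exposure was compared with the preceding 40-min baseline.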

[11] = CCTE_Shafer_MEA_acute_cross_correlation_HWHM: CCTE's Neural Acute Assay for Cross Correlation at Half Width at Half Maximum, Shafer Lab (AID 2284026);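 further: percent change per well from pre-dose baseline in spike cross-correlogram half width; hits are a decrease in cross-correlogram half width relative to DMSO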
How it was run: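 Primary cortex (rat), MEA, DIV 13/15; compound 0.03-40 uM; 40 min pre + 40 min post at 37 C; spike threshold 8x rms; wells need ≥10 active electrodes; endpoint = % change in cross-correlogram HWHM vs baseline, DMSO negative control.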

[12] = CCTE_Shafer_MEA_acute_synchrony_index: CCTE's Neural Acute Assay for Synchrony, Shafer Lab (AID 2284027);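 further: network synchrony index of spontaneous spiking in primary rat cortical neurons on MEAs; fitted for loss of signal so actives lower synchrony relative to DMSO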
How it was run: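 The synchrony index is taken as percent change per well between a 40 min baseline and a 40 min recording with compound (0.03–40 uM), at 37C. Rat cortical cultures on multiwell MEAs at DIV 13 or 15, spike threshold 8× rms noise.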

[13] = CCTE_Shafer_MEA_dev_firing_rate_mean: CCTE's Neural Network Formation Assay for Mean Firing Rate, Shafer Lab (AID 2284031);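 on AC50: curve fitted for loss of firing so AC50 reflects decreased mean firing rate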
How it was run: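 Spike frequency (spikes/recording length, averaged over active electrodes) was recorded on days 5, 7, 9 and 12 and collapsed to AUC; rat cortical cultures received compound continuously over 12 days of network development.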

[14] = CCTE_Shafer_MEA_dev_per_burst_spike_percent: CCTE's Neural Network Formation Assay for Percent of Spikes in a Burst, Shafer Lab (AID 2284032);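 on AC50: fitted as a decrease in burst spike percentage below DMSO baseline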
How it was run: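 Value is trapezoidal AUC over recordings on days 5, 7, 9 and 12 of the well-mean fraction of spikes falling in single-electrode bursts; rat cortical cultures exposed continuously from plating, treatment renewed DIV 5 and 9, fitted downward against DMSO.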

[15] = CCTE_Deisenroth_AIME_384WELL_CTox_Active: Cytotoxicity Assessment (CTOX) in CCTE's 384-well Estrogen Receptor Transactivation Assay with AIME metabolic competence (metabolism positive), Deisenroth Lab (AID 2284037; active means hit-call score of the fitted dose curve at least 0.9, where 1 is the maximum;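 further: chemicals first conditioned 2 h by alginate-bound induced rat liver S9 before cells; activity means signal loss indicating cell death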)
How it was run: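 VM7Luc4E2 breast cells received medium pre-incubated 2 h with chemical over alginate microspheres holding induced male Sprague Dawley rat liver S9; viability read 24 h later by protease-substrate fluorescence. Loss of signal, bidirectional fit, 0.002–200 uM.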

[16] = target: Estrogen receptor (Homo sapiens) (UniProt P03372); assay: CCTE_Deisenroth_AIME_384WELL_LUC_Inactive: CCTE's 384-well Estrogen Receptor Transactivation Assay without AIME metabolic competence (ERTA luciferase; metabolism negative), Deisenroth Lab (AID 2284038; active means hit-call score of the fitted dose curve at least 0.9, where 1 is the maximum;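 further: hits raise estrogen receptor luciferase signal so potencies reflect agonists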)
Chain of Estrogen receptor (Homo sapiens) (P03372 whole entry, looked up): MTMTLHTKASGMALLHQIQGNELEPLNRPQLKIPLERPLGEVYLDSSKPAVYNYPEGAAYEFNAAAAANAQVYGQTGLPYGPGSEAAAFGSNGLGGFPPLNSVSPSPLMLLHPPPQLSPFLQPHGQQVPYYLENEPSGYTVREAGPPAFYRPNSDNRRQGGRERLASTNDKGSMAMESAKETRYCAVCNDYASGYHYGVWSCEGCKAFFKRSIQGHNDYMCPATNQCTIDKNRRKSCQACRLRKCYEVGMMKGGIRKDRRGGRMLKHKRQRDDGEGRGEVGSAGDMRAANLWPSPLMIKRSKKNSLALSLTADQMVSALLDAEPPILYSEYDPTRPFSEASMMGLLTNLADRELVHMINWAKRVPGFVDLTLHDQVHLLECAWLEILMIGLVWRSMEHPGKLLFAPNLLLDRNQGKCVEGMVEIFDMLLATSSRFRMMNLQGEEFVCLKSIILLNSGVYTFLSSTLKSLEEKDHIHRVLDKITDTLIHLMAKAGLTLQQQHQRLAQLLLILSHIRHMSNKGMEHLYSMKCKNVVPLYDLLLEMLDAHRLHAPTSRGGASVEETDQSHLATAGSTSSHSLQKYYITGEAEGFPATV
How it was run: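 VM7Luc4E2 ER transactivation, luciferase bioluminescence after 24 h, using medium pre-incubated 2 h with S9-free alginate microspheres. Concentrations 0.002–200 uM; gain of signal fitted relative to 17beta-estradiol.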

Measured: AC50

COc1cc2c(c(OC)c1OC)-c1ccc(OC)c(=O)cc1[C@@H](NC(C)=O)CC2
active: [3] 34 µM | [9] 31.6 µM | [10] 4.03 µM | [13] 0.0179 µM | [14] 0.0285 µM | [15] 19.8 µM
inactive: all other assays above

CCCCCCOC(=O)CC(CC(=O)OCCCCCC)(OC(=O)CCC)C(=O)OCCCCCC
inactive: [1] | [2]

CCCCCCCCCCCCCCCCOS(=O)(=O)O
inactive: [1] | [2]

CNC(C)=O
inactive: [1] | [2]

CC1(C)C(=O)N(Cl)C(=O)N1Cl
inactive: [1] | [2]

c1ccc2cc3ccccc3cc2c1
active: [3] 0.0075 µM | [10] 0.003 µM
not listed: [15] | [16]
inactive: all other assays above

CCCOc1ccc(S(=O)(=O)N2CCN(CC)CC2)cc1-c1nc2c(CC)n(Cc3ccccn3)nc2c(=O)[nH]1
inactive: [1] | [2]

CCCCCCCC/C=C\CCCCCCCC(=O)OC[C@@H](O)[C@H]1OC[C@H](O)[C@H]1O
not listed: [13] | [14] | [15] | [16]
inactive: all other assays above

Cc1nccn1-c1ccc(Sc2cccc(C3(C(N)=O)CCOCC3)c2)cc1
inactive: [1] | [2]

FC(F)(F)COC(OCC(F)(F)F)OCC(F)(F)F
inactive: [13] | [14]

CC(C)CC(C)O (configuration not stated)
inactive: [1] | [2] | [15] | [16]

C[C@]12C=CC(=O)C=C1CC[C@H]1[C@@H]3C[C@@H](O)[C@](O)(C(=O)CO)[C@@]3(C)C[C@H](O)[C@@]12F
inactive: [1] | [2] | [13] | [14]

OCCC(F)(F)C(F)(F)C(F)(F)C(F)(F)F
inactive: [13] | [14]

CCCCCOC(C)=O
inactive: [1] | [2] | [15] | [16]

OCCOCCOCCO
inactive: [1] | [2] | [15] | [16]

CCc1cccc(CC)c1N
inactive: [1] | [2] | [15] | [16]

C[C@@H](Oc1ccc(CNC(=O)c2cccnc2Oc2ccc3c(c2)OCO3)c(F)c1)C(=O)O
inactive: [1] | [2] | [15] | [16]

CC(C)CCCCCCOC(=O)C1CCCCC1C(=O)OCCCCCCC(C)C (configuration not stated)
inactive: [1] | [2] | [15] | [16]

CC(C)c1nnc2ccc(-c3ocnc3-c3cc(F)ccc3F)cn12
inactive: [1] | [2] | [16]

NC(=O)NN=Cc1ccc([N+](=O)[O-])o1
active: [15] 116 µM
inactive: [1] | [2]

CCCc1ccccc1
not listed: [1] | [2] | [13] | [14]
inactive: all other assays above

CCCCOC(=O)c1ccccc1
inactive: [1] | [2] | [15] | [16]

NNC(=O)c1ccncc1
inactive: [1] | [2] | [13] | [14]

COS(C)(=O)=O
inactive: [1] | [2] | [15] | [16]

CC(=O)c1ccccc1
inactive: [1] | [2] | [15] | [16]

OC(O)(C(F)C(O)(O)C(F)(F)F)C(F)(F)F
inactive: [13] | [14]

c1ccc2c(c1)-c1cccc3c1c-2cc1ccccc13
inactive: [1] | [2] | [13] | [14] | [15] | [16]

NC(=O)N1c2ccccc2C=Cc2ccccc21
inactive: [1] | [2] | [13] | [14]

CCCCCCCC1CCC(=O)O1 (configuration not stated)
active: [5] 20 µM
not listed: [11] | [13] | [14] | [15] | [16]
inactive: all other assays above

CCOc1ccc2[nH]cc(C(=O)NCc3ccccc3)c(=O)c2n1
inactive: [1] | [2] | [13] | [14] | [16]

c1ccc2ncccc2c1
inactive: [1] | [2] | [16]

O=C1CN(N=Cc2ccc([N+](=O)[O-])o2)C(=O)N1
inactive: [1] | [2] | [15] | [16]

FC(F)(F)C(F)(F)C(F)(F)C(F)(F)C(F)(F)C(F)(F)I
inactive: [13] | [14]

Reference: PubChem BioAssay (EPA / NIEHS)
